Results filed as inconclusive are left out. Values without a mark were called inactive. The source made the active and inactive calls. The call rests on the fitted dose curve; in most records, active means well fitted activation curve with a large enough effect; inconclusive means small, poorly fitted or top-dose-only effect; inactive means no such curve, though single readings can be large or run the other way.
assay: qHTS Assay for Rab9 Promoter Activators: Initial hit validation from the primary screen; settings: Huh7 Rab9 promoter luciferase reporter, 24 h; series mostly up to 46.1 µM; activation: at the top concentration; on activation: % of control where 0% means no effect
In short: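 Huh7 cells stably carrying a Rab9 promoter–luciferase construct, plated in reduced-serum medium with 10% FBS, rested 2 h, then exposed to compounds in DMSO for 24 h at 37C. Luminescence read 10 min after adding Amplite luciferase reagent.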
Potency means the concentration at half of the fitted maximal effect.

For `O=C(CSc1nnc(-c2ccccn2)o1)Nc1ccccc1Cl`, the Potency was 888 nM (active).
With `O=C(NCCc1ccccc1)c1cc2ncc(Br)cn2n1` the Potency was 25000 nM (active).
With `CCc1cc(C(=O)Nc2ccccc2)cs1` the Potency was 2810 nM (active).
With `CCOC(=O)c1ccc(-c2nnc(-c3ccc(Cl)cc3Cl)o2)cc1` the Potency was 705 nM (active).

First: Nc1c(N(CCO)C(=O)/C=C/c2ccco2)c(=O)[nH]c(=O)n1Cc1ccccc1
Second: Cc1ccccc1NC(=O)Cc1nc(COC(=O)CC(C)c2ccccc2)cs1 (stereo not given)
The “activation” value of the first is higher: -1.82% for the first, -3% for the second.

First: COc1ccccc1N(C(=O)c1snc(C(N)=O)c1N)C(C(=O)NC1CCCCC1)c1cccc(OC)c1OC (stereo not given)
Second: O=C(CCCC(=O)N(CC(=O)NC1CCCCC1)c1cccc(F)c1)Nc1ccccn1
The “activation” value of the first is lower: -25.6% for the first, -0.895% for the second.

Compared with `CC(C)CC(=O)N1CCN(c2ccc(NC(=O)c3ccco3)cc2)CC1`, `COc1ccc(NC(=O)CSc2ccc([N+](=O)[O-])cc2)cc1S(=O)(=O)N1CCOCC1` is lower in “activation” value: 15.4% for the first, -11.1% for the second.

Going from `COc1ccc(-c2csc(N(CCCN(C)C)C(=O)c3ccccc3C)n2)cc1` to `CCCOC(=O)Cn1cnc2scc(-c3ccc(OC)cc3)c2c1=O`, the “activation” value rises from -38% to -8.76%.

First: O=C(CN1C(=O)COc2ccc(Cl)cc21)NCC1CCCO1 (stereo not given)
Second: COc1ccccc1NC(=S)NCc1ccc(Cl)cc1
The “activation” value of the first is lower: -7.34% for the first, -1.84% for the second.

For `Cc1ccc(C)c(Nc2cc(C)nc3ncnn23)c1`, the “activation” value was -2.73%.
